We go through 58 compounds from PubChem BioAssay AID463190 (Sanford-Burnham Center for Chemical Genomics, 2010).

Out of some 330,000 compounds screened, about 7,300 (2.2%) were called active. What follows is part of a selection rich in actives, with near analogues and random picks from the rest. A number with no mark means an inactive call.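 The calls were made as follows: active = inhibition of at least 40%; inactive = the rest.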

A short description of the test: growth inhibition of tim10-1 ts yeast – luminescence, uHTS, primary screen (AID 463190).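 Also: mutant grown at 25 °C; 0% = DMSO wells with yeast and 100% = wells holding no yeast.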 The following applies: S. cerevisiae tim10-1 ts strain growth, BacTiter-Glo, 24 h; at 20 µM; active compounds read high.
With `COc1cc(SC)ccc1C(=O)NCCOc1ccccc1Cl`, the inhibition (as a rule, the relative decrease from the control value, in per cent) is 20%.

Turning to `Cc1ccc(C(=O)CCC(=O)N(C)CC(=O)Nc2c(Cl)cccc2Cl)cc1`, the inhibition was 97.9% (active).

In the case of `COc1ccc(N2CCN(C(=O)/C(C#N)=C/c3ccccc3)CC2)cc1`, the inhibition was 18.8%.

As for `CN1CCN(c2cc(=O)n(-c3ccc(Cl)cc3)c(=O)[nH]2)CC1`, the inhibition is -20.5%.

As to `O=C(CCc1ccccc1)Nc1ncc([N+](=O)[O-])s1`, the inhibition is 45.9% (active).

Take `COc1ccc(-c2cc(=O)oc3cc(OCC(=O)N[C@@H](Cc4c[nH]c5ccccc45)C(=O)O)ccc23)cc1`: the inhibition was 16.2%.

As to `COc1ccc(CCNCc2c(-c3ccccc3)n(C)c3ccccc23)cc1`, the inhibition was 40.2% (active).

With `COc1ccc(CCNC(=O)C2CCCN(S(=O)(=O)c3ccc(OC)cc3)C2)cc1` (stereo not drawn), the inhibition is 1.05%.

Regarding `O=C(NCc1ccc2c(c1)OCO2)C(=O)NCC1OCCN1S(=O)(=O)c1ccc(F)cc1` (stereo not drawn), the inhibition is -2.49%.

With `CC1CCCCC1NC(=O)COc1ccc(C#N)cc1` (stereo not drawn), the inhibition is -1.06%.

`Cc1cc(C)cc(OCC(=O)O/N=C(\N)Cc2ccc([N+](=O)[O-])cc2)c1`: the inhibition is 19.4%.

As for `Cn1c2ccccc2c2c(C(=O)N3CCN(c4ccc(F)cc4)CC3)cn(C3CCCC3)c(=O)c21`, the inhibition was 36.7%.

Consider `COC(=O)CNC(=O)c1cc(-c2ccncc2)nc2ccccc12`, for which the inhibition is 13.6%.

In the case of `CCOC(=O)CCCCCC(=O)Nc1ccc2c(c1)CC(=O)N([C@@H](C)CO)C[C@H](C)[C@@H](CN(C)Cc1ccccc1)O2`, the inhibition was -5.39%.

For `CCCc1[nH]nc2c1C(c1ccc(OC)c(Cn3nc(C)c(Br)c3C)c1)C(C#N)=C(N)O2` (stereo not drawn), the inhibition was 11.3%.

As for `COc1ccccc1C(=O)NC(=S)Nc1ccccc1N1CCCCC1`, the inhibition was 41.9% (active).

As to `CC(=O)Nc1nc(C)c(Cc2ccccc2)c(=O)[nH]1`, the inhibition was 13.2%.

As for `COc1ccc(/C=N/Nc2ncnc3sc4c(c23)CCCC4)cc1O`, the inhibition is 40.7% (active).

With `CC(=O)NNC(=O)c1csc(Cc2c(Cl)sc3ccc(Cl)cc23)n1`, the inhibition is 23.3%.

Turning to `CCN(c1ccccc1)S(=O)(=O)c1ccc2[nH]c(=O)[nH]c2c1`, the inhibition is 11.5%.

As to `O=C(CSC(=S)N1CCCCC1)c1c(F)cccc1F`, the inhibition was 9.67%.

`CCO[C@H]1OC(C(=O)O)=C[C@@H](C2CCCCC2)[C@@H]1CCCO`: the inhibition was -21.3%.

As to `Cc1[nH]n(-c2ccccc2)c(=O)c1CCOC(=O)c1ccc(C(F)(F)F)cc1`, the inhibition is 16.7%.

With `COCCN(C(=O)COC(=O)Cc1cccc(OC)c1)c1c(N)n(Cc2ccccc2)c(=O)[nH]c1=O`, the inhibition is 0.462%.

Regarding `Cc1cccc(NC(=S)NC23CN4CN(CN(C4)C2)C3)c1`, the inhibition is 10%.

For the compound `CC(C)NC(=O)C(=O)NCCN1CCN(S(=O)(=O)c2ccc(Cl)cc2)CC1`, the inhibition is 2.58%.

As for `CSc1cc(C)n(-c2ccccc2C)c(=S)c1C(C)=O`, the inhibition was -13.6%.

Regarding `Cc1ccc(C(=O)Nc2c(C#N)c(C)c(C)n2Cc2ccccc2)cc1`, the inhibition was 17.9%.

For the compound `O=C(COC(=O)CN1C(=O)C2CCCCC2C1=O)Nc1ccc(F)c(F)c1F` (stereo not drawn), the inhibition was 8.83%.

Turning to `O=C(NC1CCCC1)c1cc(-c2ccccc2)on1`, the inhibition is -21.5%.

Take `O=C(O)CSCc1ccc(C(=O)O)o1`: the inhibition was 3.55%.

Turning to `Cc1cc2cc(CNC(=O)c3cccs3)ccc2[nH]1`, the inhibition was -2.64%.

For the compound `CCOC(=O)c1c(C)oc2cc(Sc3ccccc3)c(O)c(O)c12`, the inhibition was 34.3%.

Consider `CCCCCCCNC(=O)C1(CC2CC(c3cccc(Br)c3)=NO2)CCN(C(=O)c2cc(OCC)c(OCC)c(OCC)c2)CC1` (stereo not drawn), for which the inhibition is -4.27%.

With `Cc1cc(N=Nc2ccc3ccccc3c2)ccc1O`, the inhibition was 57.7% (active).

Take `COC(C/C=C/C(=O)[C@@H](C)OCc1ccccc1)OC`: the inhibition is 54.5% (active).

Take `Cc1ccc(OC(=O)CCC(=O)Nc2ccc(Br)cc2)cc1`: the inhibition was 0.584%.

As for `CC(OC(=O)c1ccc(S(=O)(=O)N2CCOCC2)cc1)c1ccccc1` (stereo not drawn), the inhibition is 23.8%.

As to `O=C1OC(/C=C/c2ccccc2)=NC/1=C/c1ccco1`, the inhibition was 45.5% (active).

Turning to `CCOC(=O)N1CCN(C(=O)c2cc3c(-c4ccc(Cl)cc4)nn(C)c3s2)CC1`, the inhibition was 40.4% (active).

For the compound `Cc1ccc(C(=O)O/N=C(\N)c2ccccn2)cc1Cl`, the inhibition is 26.8%.

As to `O=C(Nc1ccc(F)cc1)C1CCN(C(=O)c2ccc([N+](=O)[O-])cc2)CC1`, the inhibition was 2.2%.

For `O=[N+]([O-])c1c(NCCO)cc(Sc2nc3ccccc3s2)c2nonc12`, the inhibition was 42.6% (active).

As for `Cc1ccc(N/C(N)=N/c2nc(C(F)(F)F)cc(C(F)(F)F)n2)cc1`, the inhibition was 14.4%.

For the compound `O=c1c(-c2ccc3c(c2)OCCO3)c(C(F)(F)F)oc2cc(O)cc(O)c12`, the inhibition was 44% (active).

On to `Cn1c(Cc2cccs2)nnc1SCC(=O)Nc1ccccc1`, for which the inhibition is 10.8%.

For `O=C(COc1ccc(Cl)cc1)NC(=S)Nc1ccccc1N1CCOCC1`, the inhibition is 4.3%.

`Brc1ccc(-c2noc(-c3ccccc3)n2)o1`: the inhibition is 11.2%.

Take `Cc1onc(-c2ccccc2)c1C(=O)Nc1ccccc1C#N`: the inhibition is 25%.

For `Cc1cc(/C=N/NC(=O)CC2(C)OCCO2)c(C)n1-c1ccc(Cl)c(Cl)c1`, the inhibition is 1.86%.

As for `COc1ccc(NC(=O)c2ccc(C#CC(C)(C)O)cc2)cc1`, the inhibition was 9.08%.

As for `O=C1CSC(=S)N1c1ccc(Cl)c(Cl)c1`, the inhibition was 42% (active).

On to `CSCCC1NC(=O)N(CC(=O)Nc2cccc(S(=O)(=O)N3CCCCCC3)c2)C1=O` (stereo not drawn), for which the inhibition is 10.1%.

In the case of `Cc1ccc(Cl)c(NC(=O)CN2CCN(C=O)CC2)c1`, the inhibition was -10.1%.

In the case of `CC(=O)N/C(=C\c1ccccc1)C(=O)OC(C)C(=O)N(C)c1ccccc1` (stereo not drawn), the inhibition is 4.65%.

For `CCOc1ccccc1NC(=O)Cn1nnc(C(=O)NCc2cccs2)c1N`, the inhibition was 10.5%.

In the case of `O=c1ccc2c(-c3ccccc3S(=O)(=O)O)c3ccc(O)c(O)c3oc-2c1O`, the inhibition was 38.3%.

Turning to `NC(=O)N/N=C\c1cccs1`, the inhibition was -3.46%.
